Each structure is given as a SMILES string. Where a name gives a salt, the structure may show the parent alone. ± gives the standard deviation.

This test relates to Jurkat. Description: mean cell size (FSC-A) relative to DMSO control (fraction of control); higher = larger cells. The note with it: 48 h. The essentials: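 Jurkat cells at 600 cells/µl were incubated for 1 h and then treated for 48h with the Enzo Screen-Well FDA Approved Drug Library v2.0 at 25µM, with DMSO at 0.9% (v/v) final. Compounds that reduced counts below 20% of controls were retested in 10-fold dilutions down to 25nM. Cell count and mean cell size, taken as forward scatter area, were measured by flow cytometry relative to solvent-only controls. Each plate carried 6-12 controls, and values are means of 3 biological replicates.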
On to `O=C(O)c1cc(/N=N/c2ccc(S(=O)(=O)Nc3ccccn3)cc2)ccc1O` [Sulfasalazine] (concentration: 25 µM), for which the mean cell size stood at 0.965 ± 0.024.

In the case of `CC(CCc1ccc(O)cc1)NCCc1ccc(O)c(O)c1` (centres undefined) [Dobutamine·HCl] (concentration: 25 µM), the mean cell size came out at 0.952 ± 0.042.

`C[C@@H](O)[C@H]1C(=O)N2C(C(=O)O)=C(SCCNC=N)C[C@H]12` [Imipenem] (concentration: 25 µM) registered a mean cell size of 0.883 ± 0.063.

As to `CC(C)(C)NCC(O)c1ccc(O)c(CO)c1` (centres undefined) [Salbutamol Hemisulfate] (concentration: 25 µM), the mean cell size worked out at 1.01 ± 0.056.

The compound `CO[C@H]1C[C@@H]2CC[C@@H](C)[C@@](O)(O2)C(=O)C(=O)N2CCCC[C@H]2C(=O)O[C@H]([C@H](C)C[C@@H]2CC[C@@H](OCCO)[C@H](OC)C2)CC(=O)[C@H](C)/C=C(\C)[C@@H](O)[C@@H](OC)C(=O)[C@H](C)C[C@H](C)/C=C/C=C/C=C/1C` [Everolimus] (concentration: 2.5 µM) registered a mean cell size of 0.761 ± 0.015.

In turn, `Cc1cc(C)cc(OCC2CNC(=O)O2)c1` (centres undefined) [Metaxalone] (concentration: 25 µM) had a mean cell size of 0.998 ± 0.054.

`CCOC(=O)[C@H](CCc1ccccc1)N[C@@H](C)C(=O)N1Cc2ccccc2C[C@H]1C(=O)O` [Quinapril·HCl] (concentration: 25 µM) came in with a mean cell size of 0.998 ± 0.022.

`C[C@H]1[C@H](NC(=O)/C(=N\OC(C)(C)C(=O)O)c2csc(N)n2)C(=O)N1S(=O)(=O)O` [Aztreonam] (concentration: 25 µM) displayed a mean cell size of 0.927 ± 0.022.

`CCN(CC)CCOc1ccc(C(=C(Cl)c2ccccc2)c2ccccc2)cc1` [Clomiphene Citrate] (concentration: 25 µM) came in with a mean cell size of 0.897 ± 0.013.

For the compound `Cc1cccc(C)c1OCC(C)N` (centres undefined) [Mexiletine·HCl] (concentration: 25 µM), the mean cell size was determined as 0.983 ± 0.012.

As to `O=C(c1ccc(OCCN2CCCCC2)cc1)c1c(-c2ccc(O)cc2)sc2cc(O)ccc12` [Raloxifene·HCl] (concentration: 25 µM), the mean cell size was determined as 0.891 ± 0.016.

Take `CN(C)CCc1c[nH]c2ccc(C[C@H]3COC(=O)N3)cc12` [Zolmitriptan] (concentration: 25 µM): the mean cell size turned out to be 0.996 ± 0.017.

In the case of `O=C(O[C@@H]1C[C@@H]2C[C@H]3C[C@H](C1)N2CC3=O)c1c[nH]c2ccccc12` [Dolasetron] (concentration: 25 µM), the mean cell size was found to be 0.921 ± 0.029.

The compound `O=C(c1ccccc1)c1ccc2n1CCC2C(=O)O` (centres undefined) [Ketorolac Tromethamine] (concentration: 25 µM) showed a mean cell size of 0.907 ± 0.024.

Turning to `O=C1CN(/N=C/c2ccc([N+](=O)[O-])o2)C(=O)N1` [Nitrofurantoin] (concentration: 2.5 µM), the mean cell size was 0.955 ± 0.019.

As for `CCCCCCCCCCC[C@@H](C[C@@H]1OC(=O)[C@H]1CCCCCC)OC(=O)[C@H](CC(C)C)NC=O` [Orlistat (Tetrahydrolipstatin)] (concentration: 25 µM), the mean cell size amounted to 0.808 ± 0.043.

`O=C(CCCCCCC(=O)Nc1ccccc1)NO` [Vorinostat] (concentration: 250 nM) returned a mean cell size of 0.947 ± 0.035.

The compound `CCCNC(=O)NS(=O)(=O)c1ccc(Cl)cc1` [Chlorpropamide] (concentration: 25 µM) yielded a mean cell size of 1.04 ± 0.021.

In the case of `CC(=O)OCC(=O)[C@@]12OC3(CCCC3)O[C@@H]1C[C@H]1[C@@H]3CCC4=CC(=O)C=C[C@]4(C)[C@@]3(F)[C@@H](O)C[C@@]12C` [Amcinonide] (concentration: 25 µM), the mean cell size stood at 0.994 ± 0.064.

Regarding `O=c1[nH]cnc2c1ncn2[C@H]1CC[C@@H](CO)O1` [Didanosine] (concentration: 25 µM), the mean cell size was 0.9758 ± 0.0048.

`COc1cc([C@@H]2c3cc4c(cc3[C@@H](O[C@@H]3O[C@@H]5CO[C@@H](C)O[C@H]5[C@H](O)[C@H]3O)[C@H]3COC(=O)[C@H]23)OCO4)cc(OC)c1O` [Etoposide] (concentration: 250 nM) showed a mean cell size of 1.25 ± 0.076.

Compound `CO[C@H]1C[C@@H]2CC[C@@H](C)[C@@](O)(O2)C(=O)C(=O)N2CCCC[C@H]2C(=O)O[C@H]([C@H](C)C[C@@H]2CC[C@@H](OC(=O)C(C)(CO)CO)[C@H](OC)C2)CC(=O)[C@H](C)/C=C(\C)[C@@H](O)[C@@H](OC)C(=O)[C@H](C)C[C@H](C)/C=C/C=C/C=C/1C` [Temsirolimus] (concentration: 25 µM) showed a mean cell size of 0.686 ± 0.018.

The compound `Cc1cn([C@@H]2C[C@@H](O)[C@H](CO)O2)c(=O)[nH]c1=O` [Telbivudine] (concentration: 25 µM) gave a mean cell size of 0.927 ± 0.037.

`CCN1CCN(C(=O)N[C@@H](C(=O)N[C@@H]2C(=O)N3[C@@H]2SC(C)(C)[C@@H]3C(=O)O)c2ccccc2)C(=O)C1=O` [Piperacillin] (concentration: 25 µM) came in with a mean cell size of 1 ± 0.015.

Regarding `CC(C)[N+]1(C)[C@@H]2CC[C@H]1CC(OC(=O)C(CO)c1ccccc1)C2` (some centres undefined) [Ipratropium·Br] (concentration: 25 µM), the mean cell size was determined as 1.01 ± 0.029.

`S=c1[nH]cnc2nc[nH]c12` [Mercaptopurine Hydrate] (concentration: 25 µM) gave a mean cell size of 1.08 ± 0.047.

As to `CCCCC(C)(O)C/C=C/[C@H]1[C@H](O)CC(=O)[C@@H]1CCCCCCC(=O)OC` (mixture of isomers) [Misoprostol] (concentration: 25 µM), the mean cell size worked out at 0.939 ± 0.037.

Compound `Cc1ccccc1C(=O)Nc1ccc(C(=O)N2CCCC(O)c3cc(Cl)ccc32)c(C)c1` (centres undefined) [Tolvaptan] (concentration: 25 µM) displayed a mean cell size of 0.951 ± 0.055.

On to `Nc1ccn(C[C@@H](CO)OCP(=O)(O)O)c(=O)n1` [Cidofovir] (concentration: 25 µM), for which the mean cell size is 1.13 ± 0.057.

Consider `CCOc1ccc2ccccc2c1C(=O)N[C@@H]1C(=O)N2[C@@H]1SC(C)(C)[C@@H]2C(=O)O` [Nafcillin·Na] (concentration: 25 µM), for which the mean cell size came out at 0.954 ± 0.025.

For `NC(=O)c1ncn([C@@H]2O[C@H](CO)[C@@H](O)[C@H]2O)n1` [Ribavirin] (concentration: 25 µM), the mean cell size was found to be 0.9983 ± 0.0034.

`CC(C)N1CCN(c2ccc(OCC3COC(Cn4cncn4)(c4ccc(Cl)cc4Cl)O3)cc2)CC1` (centres undefined) [Terconazole] (concentration: 25 µM) had a mean cell size of 0.891 ± 0.017.

`CCc1c2c(nc3ccc(OC(=O)N4CCC(N5CCCCC5)CC4)cc13)-c1cc3c(c(=O)n1C2)COC(=O)[C@]3(O)CC` [Irinotecan·HCl] (concentration: 250 nM) yielded a mean cell size of 1.05 ± 0.038.

The compound `C[C@]12CCC3=C4CCC(=O)C=C4CC[C@H]3[C@@H]1CC[C@@]2(O)CC#N` [Dienogest] (concentration: 25 µM) registered a mean cell size of 0.963 ± 0.035.

Consider `CC(C)c1nc(N(C)S(C)(=O)=O)nc(-c2ccc(F)cc2)c1/C=C/[C@@H](O)C[C@@H](O)CC(=O)O` [Rosuvastatin Calcium] (concentration: 25 µM), for which the mean cell size was 1.19 ± 0.041.

`COC(=O)C1=C(C)NC(C)=C(C(=O)OC(C)C)C1c1cccc2nonc12` (centres undefined) [Isradipine] (concentration: 25 µM) returned a mean cell size of 0.924 ± 0.03.

With `CO[C@@]12[C@H](COC(N)=O)C3=C(C(=O)C(C)=C(N)C3=O)N1C[C@@H]1N[C@@H]12` [Mitomycin C] (concentration: 2.5 µM), the mean cell size was 1.22 ± 0.059.

Turning to `O=C(O)c1cc(=O)c2c(OCC(O)COc3cccc4oc(C(=O)O)cc(=O)c34)cccc2o1` [Cromolyn·Na (Disodium Cromoglycate)] (concentration: 25 µM), the mean cell size is 0.9231 ± 0.0045.

With `Nc1ccn([C@@H]2O[C@H](CO)[C@@H](O)[C@@H]2O)c(=O)n1` [Cytarabine] (concentration: 25 nM), the mean cell size worked out at 1.18 ± 0.05.

(Values after the supplement of paper PMC4709259.)
